Inconclusive results are not listed. Active and inactive are the calls of the source. The calls were made as follows: active = hit-call score of the fitted dose curve at least 0.9, where 1 is the maximum; inconclusive = response in the unintended direction; inactive = score below 0.9.

The assay deals with Peroxisome proliferator-activated receptor gamma (Homo sapiens) (UniProt P37231). Briefly: OT_PPARg_PPARgSRC1_0480: Odyssey Thera (OT) 8-hour Protein-Complementation Assay for Peroxisome Proliferator-activated Receptor Gamma / SRC-1 Co-activator (AID 2283387).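 Also: nuclear to cytoplasmic split Venus YFP fluorescence ratio reporting PPARg SRC-1 interaction.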 As to the method: OT_PPARg_PPARgSRC1_0480 is a cell-based assay that uses HEK293T, a human kidney cell line, with measurements taken at 8 hours after chemical dosing in a 384-well plate.OT_PPARg_PPARgSRC1_0480 is one of one assay component(s) measured or calculated from the OT_PPARg_PPARgSRC1_0480 assay. It is designed to make measurements of protein fragment complementation, a form of binding reporter, as detected with fluorescence intensity signals by Protein-fragment Complementation technology.Data from the assay component OT_PPARg_PPARgSRC1_0480 was analyzed into 1 assay endpoint. This assay endpoint, OT_PPARg_PPARgSRC1_0480, was analyzed in the positive analysis fitting direction relative to DMSO as the negative control and baseline of activity. Using a type of binding reporter, measures of receptor for gain-of-signal activity can be used to understand the binding at the pathway-level as they relate to the gene PPARG. Furthermore, this assay endpoint can be referred to as a primary readout, because the performed assay has only produced 1 assay endpoint. To generalize the intended target to other relatable targets, this assay endpoint is annotated to the nuclear receptor intended target family, where the subfamily is non-steroidal.
Sequence of Peroxisome proliferator-activated receptor gamma (Homo sapiens) (P37231 whole entry, looked up, the tested form may be a part): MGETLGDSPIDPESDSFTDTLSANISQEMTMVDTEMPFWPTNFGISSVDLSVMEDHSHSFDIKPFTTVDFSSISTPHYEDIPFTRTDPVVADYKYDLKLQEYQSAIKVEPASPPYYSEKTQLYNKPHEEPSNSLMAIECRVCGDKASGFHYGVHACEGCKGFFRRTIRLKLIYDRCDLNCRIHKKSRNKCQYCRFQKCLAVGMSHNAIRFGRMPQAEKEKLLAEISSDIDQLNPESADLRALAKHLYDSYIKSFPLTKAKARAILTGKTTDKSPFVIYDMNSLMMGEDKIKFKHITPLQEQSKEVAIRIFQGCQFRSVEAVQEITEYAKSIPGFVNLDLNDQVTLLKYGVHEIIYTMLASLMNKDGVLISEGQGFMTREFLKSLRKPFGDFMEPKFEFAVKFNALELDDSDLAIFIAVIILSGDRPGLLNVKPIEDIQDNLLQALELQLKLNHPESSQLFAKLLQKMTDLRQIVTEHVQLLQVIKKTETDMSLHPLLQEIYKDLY
The OT PPARg/SRC-1 assay assessed receptor-chemical interactions using a rapidly maturing, intensely fluorescent mutant of YFP known as Venus, rationally dissected into two separate fragments. The fragments were obtained as follows: first, fragments coding for YFP1 and YFP2 (corresponding to amino acid residues 1-158 and 159-239 of the full length YFP, respectively) were generated by oligonucleotide synthesis (Blue Heron Biotechnology), and then PCR mutagenesis was used to generate the mutant fragments IFP1 and IFP2. Fusion constructs were transfected into HEK293T cells with a (Gly4Ser)2 linker between the PPARg/SRC-1 and YFP fragment genes to facilitate complementation when interacting proteins bring fragments into close proximity. The construct is transiently transfected in HEK293T cells 48 hours prior to treatment with test compounds. Cells are seeded into optical quality 384-well poly-D-lysine coated plates in MEM alpha medium (Invitrogen) supplemented with 10 percent FBS (Gemini Bio-Products) 1 percent penicillin and 1 percent streptomycin, and grown in 37C incubator equilibrated to 5 percent CO2. Cells are allowed to adhere for 24 hours prior to treatment with compounds of interest or controls for 8 hours. Cells are fixed in 4 percent formaldehyde and stained with Draq5 (BioStatus) to identify cells and subcellular compartment boundaries prior to signal detection. 8 Images per well were acquired on an Evotec Opera at 2 wavelengths (488 and 635nm), and the ratio of fluorescence in the nucleus relative to fluorescence in the cytoplasm (N/C Ratio) in the 488nm channel was calculated for a minimum of 350 cells per image.
Turning to `C=CC(Cl)CCl` (stereo not given), the outcome was inactive.
`O=C(NC(=O)c1c(F)cccc1F)Nc1ccc(Cl)cc1`: the compound was classed as inactive.
Consider `Cc1cc(Cl)ccc1OC(C)C(=O)O` (stereo not given), for which the result was inactive.
The same measure, in the same setting: the same measure for `Oc1c(Br)cc(Br)cc1Br`: “inactive”; for `O=[N+]([O-])c1ccc(Cl)c([N+](=O)[O-])c1`: “inactive”; for `CN(N=O)C(N)=O`: “inactive”.
Still for that read-out and setting: the same measure for `N#Cc1cccnc1`: “inactive”; for `O=S1OC[C@@H]2[C@H](CO1)[C@]1(Cl)C(Cl)=C(Cl)[C@@]2(Cl)C1(Cl)Cl` (stereo not given in full): “inactive”; for `CC(O)(CS(=O)(=O)c1ccc(F)cc1)C(=O)Nc1ccc(C#N)c(C(F)(F)F)c1` (stereo not given): “inactive”.
Same read-out and setting: the same measure for `CCCCCCCCCCCCN(C)C`: “inactive”; for `Cc1cc(Cl)ccc1O`: “inactive”; for `N#CCCC(Br)(C#N)CBr` (stereo not given): “inactive”.
With `CCCSP(=S)(OCC)Oc1ccc(SC)cc1` (stereo not given), the call was inactive.
The same measure, in the same setting: the same measure for `O=C(CBr)c1ccc(O)cc1`: “inactive”; for `Nc1ccc(N)cc1`: “inactive”; for `CNC(=O)O/N=C/C(C)(C)S(C)(=O)=O`: “inactive”.
One may read the AC50 as the concentration giving half of the maximal activity seen. For `O=S1(=O)OC(c2cc(Br)c(O)c(Br)c2)(c2cc(Br)c(O)c(Br)c2)c2ccccc21`, the AC50 is 46.5 µM (active).
Turning to `N#CS`, the call was inactive.
The same measure, in the same setting: the same measure for `CCC[CH2][Sn]([Cl])([Cl])[CH2]CCC`: “inactive”; for `OCCCCO`: “inactive”; for `O=C(O)COc1ccc(Cl)cc1`: “inactive”.
For `Clc1cccc(Cl)c1`, the outcome was inactive.
With `Cc1cc(Cl)ccc1OCCCC(=O)O`, the outcome was inactive.
On to `O=[N+]([O-])c1ccccc1O`, for which the result was inactive.
The same measure, in the same setting: the same measure for `O=C1c2ccccc2C(=O)C1C(=O)C(c1ccccc1)c1ccc(Cl)cc1` (stereo not given): “inactive”; for `O=C(NC(=O)c1c(F)cccc1F)Nc1cc(Cl)c(OC(F)(F)C(F)C(F)(F)F)cc1Cl` (stereo not given): “inactive”; for `Oc1cc(Cl)c(Cl)cc1Cl`: “inactive”.
Turning to `COc1ccc(N)cc1`, the compound was classed as inactive.
The same measure, in the same setting: then `CC(C)(C)c1ccccc1O`, with “inactive”; and `O=c1nc(O)n(Cl)c(=O)n1Cl`, with “inactive”.
The same measure, in the same setting: then `Nc1ncn[nH]1`, with “inactive”; and `CC1(C)[C@H](C(=O)O[C@H](C#N)c2cccc(Oc3ccccc3)c2)[C@@H]1/C=C(\Cl)C(F)(F)F`, with “inactive”.
Consider `O=C(N[C@H]1CN2CCC1CC2)c1ccc2c(c1)OCCO2`, for which the compound was classed as inactive.
The same measure, in the same setting: the same measure for `CCOP(=S)(OCC)O/N=C(\C#N)c1ccccc1`: “inactive”; for `O=c1[nH]c(=O)n(Cl)c(=O)n1Cl`: “inactive”.
On the same count and under the same terms, then `COc1ccccc1N`, with “inactive”.
The same measure, in the same setting: the same measure for `O=C(O)COc1cc(Cl)c(Cl)cc1Cl`: “inactive”; for `O=C(CCl)Nc1ccccc1`: “inactive”; for `COCCl`: “inactive”.
In the case of `CCN(CCO)CCO`, the compound was called inactive.

Values taken from PubChem BioAssay (EPA / NIEHS).
